# Reference: PubChem BioAssay (NCI)
# About 83,000 compounds went through this panel and 20% of them were active in at least one assay; those are over-represented in the sample as a whole.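 Plates (96-well) were seeded with cells, treated with compound at one concentration, and incubated for 48 hours before percent growth was determined.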 A number with no mark means an inactive call. The source made the active and inactive calls. How the source made its calls: active means growth percent below 10; inactive means the rest.
# Experiments:
# Assay in all cases: NCI-60 one-dose screen, 48 h (100 = growth as untreated, 0 = no growth, -100 = all killed)
# SR leukemia = conditions: 10 µM unless noted
# RPMI-8226 leukemia = conditions: 10 µM unless noted
# OVCAR-8 ovarian = conditions: 10 µM unless noted
# OVCAR-5 ovarian = conditions: 10 µM unless noted
# OVCAR-4 ovarian = conditions: 10 µM
# IGROV1 ovarian = conditions: 10 µM unless noted
# OVCAR-3 ovarian = conditions: 10 µM unless noted
# HS 578T breast = conditions: 10 µM unless noted
# NCI/ADR-RES ovarian = conditions: 10 µM unless noted
# T-47D breast = conditions: 10 µM unless noted
# BT-549 breast = conditions: 10 µM unless noted
# MDA-MB-435 melanoma = conditions: 10 µM unless noted
# SW-620 colon = conditions: 10 µM unless noted
# MCF7 breast = conditions: 10 µM unless noted
# HCT-116 colon = conditions: 10 µM unless noted
# HCC-2998 colon = conditions: 10 µM unless noted
# KM12 colon = conditions: 10 µM unless noted
SMILES,growth (SR leukemia),growth (RPMI-8226 leukemia),growth (OVCAR-8 ovarian),growth (OVCAR-5 ovarian),growth (OVCAR-4 ovarian),growth (IGROV1 ovarian),growth (OVCAR-3 ovarian),growth (HS 578T breast),growth (NCI/ADR-RES ovarian),growth (T-47D breast),growth (BT-549 breast),growth (MDA-MB-435 melanoma),growth (SW-620 colon),growth (MCF7 breast),growth (HCT-116 colon),growth (HCC-2998 colon),growth (KM12 colon)
C[n+]1c2ccccc2nc2c(N)cc(N)cc21,38.3%,80.2%,41.6%,101%,72.5%,70.1%,15.2%,55.5%,92.9%,54.2%,46%,126%,87.1%,82.7%,78.2%,92.4%,63.8%
O=C(NNc1ccc(-c2ccccc2)nn1)c1ccccc1,103%,102%,99.5%,100%,96%,99.3%,108%,103%,102%,98.8%,94.6%,101%,103%,92%,91.3%,106%,102%
COc1ccc(NCc2cn(-c3ccc(C(=O)O)cc3)nc2-c2ccc(C(=O)O)cc2)cc1C(F)(F)F,131%,88.4%,103%,93.3%,93.3%,99.7%,105%,83.2%,105%,92.7%,98%,101%,97.2%,96.1%,104%,104%,102%
Cc1ncc(C(=O)Nc2ccc(CN3CCN(C)CC3)c(C(F)(F)F)c2)cc1C#Cc1c(N)ncc2ccc(C#N)cc12,16.1%,40.6%,53.2%,41.2%,44.5%,10.4%,37.8%,26.9%,61.7%,48.9%,51.4%,7.01% (active),34.1%,29.5%,14.5%,58.4%,9.43% (active)
c1cc2ccc1CNCCN1CCNCc3ccc(cc3)Oc3ccc(cc3)CNCCN(CCNCc3ccc(cc3)O2)CCNCc2ccc(cc2)Oc2ccc(cc2)CNCC1,-40.1% (active),-49% (active),-7.54% (active),-55.1% (active),-77.6% (active),-64.3% (active),-94.6% (active),-48.7% (active),103%,-64.5% (active),82.1%,-96.3% (active),-75.5% (active),-75.4% (active),-89.7% (active),-87.8% (active),-88.6% (active)
CCCSc1nc(N)nc2nc[nH]c12,107%,101%,99.8%,108%,114%,80.8%,103%,135%,108%,97.6%,156%,117%,113%,104%,95.3%,115%,114%
Cc1cccc(C[C@H](NC(=O)Nc2ccc(Cl)cc2F)C(=O)N[C@@H]2C(=O)N3C[C@H](OC(=O)CCN(C)C)C[C@H]3C(=O)N3CCCC[C@H]3C(=O)N[C@@H](C)C(=O)N3C[C@H](C)C[C@H]3C(=O)O[C@H]2C)c1,28.7%,10%,16.8%,32.6%,11.4%,35.6%,8.87% (active),26.2%,94.9%,13.8%,4.55% (active),14.6%,30.2%,13.4%,-29% (active),19%,23%
Cc1ccc(-c2cn(C/C=C3\C=CN(S(=O)(=O)c4ccccc4)CC3)nn2)cc1,108%,102%,100%,120%,74.2%,104%,108%,97.2%,99.6%,78.3%,96.1%,101%,102%,90.3%,98%,109%,101%
CC1(C)CC(=O)c2c(ccc(C(=O)C[C@@H](N)CO)c2N)O1,14.7%,0.0254% (active),7.69% (active),49.8%,71.1%,12.9%,0.385% (active),84.7%,35%,29.5%,-4.27% (active),39.5%,7.17% (active),8.5% (active),8.56% (active),-20.4% (active),11%
O=C1/C(=C\c2cccn2Cc2ccccc2)c2ccccc2N1c1c(Cl)cccc1Cl,90.6%,60.2%,90.8%,38.7%,-2.5% (active),28.2%,7.01% (active),83.2%,70.9%,-35.7% (active),81%,91%,85.7%,6.23% (active),27.1%,22.1%,4.07% (active)
CCN(CC)c1ccc2cc(NC(=O)OCCNC(=O)CCNC(=O)[C@H](CC(C)C)NC(=O)C(C)(C)NC(=O)C(C)(C)NC(=O)[C@H](CC(C)C)NC(=O)CCNC(=O)C(C)(C)NC(=O)[C@H](CC(C)C)NC(=O)CCNC(=O)[C@@](C)(CC)NC(=O)[C@H](C)NC(=O)CCNC(=O)C(C)(C)NC(=O)[C@H](C)NC(=O)[C@@H]3CCCN3C(=O)[C@@](C)(CC)NC(=O)[C@H](Cc3ccccc3)NC(=O)C3CCCN3C(=O)C(C)(C)NC(=O)C3CCCN3C(=O)C(C)(C)NC(C)=O)c(=O)oc2c1 (stereo partly drawn),-52.9% (active),-60.4% (active),-74.8% (active),-87.7% (active),-94.9% (active),-69.3% (active),-100% (active),-60.1% (active),-93.5% (active),-71.4% (active),-93.3% (active),-76.2% (active),-77.4% (active),-88.2% (active),-91.2% (active),-94.2% (active),-98.5% (active)
Fc1cc2[nH]ncc2c2c3c(c(-c4cn[nH]c4)nc12)CCCC3,13.8%,1.77% (active),4.78% (active),4.24% (active),16.1%,1.4% (active),7.22% (active),-3.3% (active),34.7%,-19.3% (active),-17.3% (active),5.22% (active),5.91% (active),3.02% (active),5.6% (active),16.5%,5.18% (active)
CCOC(=O)n1cc(C2=C(c3ccc(OC)c(OC)c3)COC2=O)c2ccccc21,18.1%,27.9%,25.5%,50.1%,35.3%,18.2%,-42.6% (active),36.2%,8.29% (active),48.8%,0.425% (active),-18.4% (active),26.5%,14.9%,4.07% (active),19.2%,2.26% (active)
C#C[C@]1(O)CC[C@H]2[C@@H]3CC=C4c5nc(Nc6ccccc6[N+](=O)[O-])sc5CC[C@]4(C)[C@H]3CC[C@@]21C,30.2%,1.11% (active),85.7%,70.4%,84.9%,67.2%,65.8%,21.4%,75.8%,41.3%,34%,66.1%,76%,56.9%,45.7%,61.1%,54.1%
c1cc2ccc3cc2cc1CNCCN1CCNCc2ccc4ccc(cc4c2)CNCCN(CCNC3)CCNCc2ccc3ccc(cc3c2)CNCC1,10.1%,7.69% (active),69.3%,0.497% (active),-7.14% (active),21.9%,-1.21% (active),48.4%,99%,-6.97% (active),97.3%,-5.25% (active),23.4%,-5.39% (active),5.35% (active),19.2%,-15.5% (active)
Cc1cc(N2CCCCCC2)nc(N2CCN(CC(=O)Nc3ccc4c(ccn4Cc4ccccc4)c3)CC2)n1,23.4%,43.9%,32.5%,74.4%,46.1%,49.9%,55.4%,47.2%,37.6%,20.2%,59%,67.7%,63.2%,24.1%,32%,91.7%,35%
COc1cc2c(O)n(CCCN3CCOCC3)c3c4cnc5cccc(c(=O)c3c2cc1OC)c54,20.5%,14.8%,39.9%,69%,48%,60.3%,62.9%,81.2%,74.5%,18.6%,,47.2%,34.9%,14.5%,27.9%,59.2%,46.3%
